From the supplement of paper PMC6992640
± gives the standard deviation of the averaged measurements.

Assays:
Assay in all cases: cell viability (% of vehicle); higher = less cytotoxic
HCI01 [1] = cells of a triple-negative basal-like breast cancer xenograft; details: 10 µM; 72 h
HCI03 = cells of an ER-positive luminal breast cancer xenograft; details: 10 µM; 72 h
HCI09 = cells of a triple-negative luminal androgen receptor type breast cancer xenograft; details: 10 µM; 72 h
HCI11 = cells of an ER-positive luminal breast cancer xenograft; details: 10 µM; 72 h
HCI13 = cells of an ER-positive luminal breast cancer xenograft; details: 10 µM; 72 h
HCI16 = cells of a triple-negative basal-like breast cancer xenograft; details: 10 µM; 72 h
UCD52 [2] = cells of a triple-negative basal-like breast cancer xenograft; details: 10 µM; 72 h
HCI01 [3] = details: 1 µM; 72 h
UCD52 [4] = details: 1 µM; 72 h
WHIM2 [5] = cells of a triple-negative basal-like breast cancer xenograft; details: 1 µM; 72 h
WHIM30 [6] = cells of a triple-negative basal-like breast cancer xenograft; details: 1 µM; 72 h
WHIM2 [7] = details: 10 µM; 72 h
WHIM30 [8] = details: 10 µM; 72 h

Row | Compound | cell viability (HCI01 [1]) | cell viability (HCI03) | cell viability (HCI09) | cell viability (HCI11) | cell viability (HCI13) | cell viability (HCI16) | cell viability (UCD52 [2]) | cell viability (HCI01 [3]) | cell viability (UCD52 [4]) | cell viability (WHIM2 [5]) | cell viability (WHIM30 [6]) | cell viability (WHIM2 [7]) | cell viability (WHIM30 [8])
1 | Cc1c(OCC(F)(F)F)ccnc1CS(=O)c1nc2ccccc2[nH]1 (centres undefined) [Lansoprazole] | 170 ± 24 | 160 | 97.4 ± 32 | 128 | 142 ± 24 | 144 | 190 ± 5.9 | – | – | – | – | – | –
2 | CC[C@@]1(O)C(=O)OCc2c1cc1n(c2=O)Cc2cc3c(CN(C)C)c(O)ccc3nc2-1.Cl [Topotecan HCl] | 38 ± 13 | – | 35.2 ± 10 | 51.9 | 54.7 ± 1.9 | 69.1 | 42 ± 7.3 | 65.4 | 93.4 | 49.6 | 41.7 | 43.7 ± 2.5 | 82.1 ± 9.8
3 | CC(C)CC(NC(=O)C(CCc1ccccc1)NC(=O)CN1CCOCC1)C(=O)NC(Cc1ccccc1)C(=O)NC(CC(C)C)C(=O)C1(C)CO1 (centres undefined) [Carfilzomib (PR-171)] | 32.3 ± 3.5 | – | 25.7 ± 4.7 | 55.9 | 32.9 ± 4.7 | 38.9 | 64.4 ± 11 | 29.2 | 16.6 | 43.9 | 22.9 | 26.4 ± 11 | 68.8 ± 2.6
4 | COc1cccc2c1C(=O)c1c(O)c3c(c(O)c1C2=O)CC(O)(C(=O)CO)CC3OC1CC(N)C(O)C(C)O1.Cl (centres undefined) [Doxorubicin (Adriamycin) HCl] | 70.4 ± 23 | 196 | 29.7 ± 8.2 | 41.4 | – | 66.1 | 33.1 ± 1.4 | 93.6 | 38.7 | 26.8 | 45.9 | 35.6 ± 6.6 | 77 ± 21
5 | Cc1c(OCC(F)(F)F)ccnc1CS(=O)c1nc2ccccc2[n-]1.[Na+] (centres undefined) [Lansoprazole sodium] | 181 ± 1.4 | 145 | 124 ± 9 | 163 | 135 ± 5.7 | 152 | 138.2 ± 0.31 | – | – | – | – | 143 ± 9.9 | –
6 | CCC1OC(=O)CC(O)C(C)C(OC2OC(C)C(OC3CC(C)(O)C(O)C(C)O3)C(N(C)C)C2O)C(CC=O)CC(C)C(=O)C=CC(C)=CC1COC1OC(C)C(O)C(OC)C1OC.O=C(O)C(O)C(O)C(=O)O (centres undefined) [Tylosin tartrate] | 75.1 ± 40 | 165 | 88.2 ± 5.5 | 82.3 | 97.3 ± 33 | 126 | 85.2 ± 5.8 | – | – | – | – | 110.8 ± 0.8 | –
7 | CS(=O)(=O)CCNCc1ccc(-c2ccc3ncnc(Nc4ccc(OCc5cccc(F)c5)c(Cl)c4)c3c2)o1 [Lapatinib] | 112 ± 63 | 45.4 | 39.3 ± 17 | 98.8 | 42.2 ± 0.47 | 168 | 51.2 ± 3.6 | – | – | – | – | 40.7 ± 5.3 | –
8 | O=c1cc[nH]c(=O)[nH]1 [Uracil] | 120 ± 20 | 139 | 116 ± 28 | 98.8 | 64.47 ± 0.33 | 116 | 101 ± 7 | – | – | – | – | 135 ± 11 | –
9 | CC(=O)NC1C(N=C(N)N)C=C(C(=O)O)OC1C(O)C(O)CO (centres undefined) [Zanamivir] | 82.4 ± 58 | 156 | 96 ± 12 | 90.8 | 108 ± 2.3 | 113 | 90.4 ± 1.5 | – | – | – | – | 106 ± 31 | –
10 | COC(=O)Nc1nc2ccc(Sc3ccccc3)cc2[nH]1 [Fenbendazole] | 193 ± 48 | 129 | 182 ± 25 | 129 | 155 ± 32 | 153 | 121.4 ± 0.081 | – | – | – | – | 142 ± 20 | –
11 | CCN1CCN(C(=O)NC(C(=O)NC2C(=O)N3C(C(=O)O)=C(CSc4nnnn4C)CSC23)c2ccc(O)cc2)C(=O)C1=O (centres undefined) [Cefoperazone] | 110.1 ± 0.54 | 158 | 120 ± 16 | 132 | 174 ± 9.6 | 104 | 131 ± 18 | – | – | – | – | 108 ± 22 | –
12 | COc1cc(Cc2cnc(N)nc2N)cc(OC)c1OC [Trimethoprim] | 78.3 ± 37 | 144 | 91.1 ± 7.9 | 93 | 117 ± 22 | 120 | 95.4 ± 7.4 | – | – | – | – | 118 ± 7.3 | –
13 | COc1cccc2c1C(=O)c1c(O)c3c(c(O)c1C2=O)CC(O)(C(=O)CO)CC3OC1CC(N)C(O)C(C)O1.Cl (centres undefined) [Epirubicin HCl] | 56.2 ± 19 | – | 26.2 ± 13 | 50.5 | – | 35.4 | 22.7 ± 4 | 105 | 35.9 | 22.2 | 46.4 | 29.1 ± 15 | 50.8 ± 12
14 | CCCNC(C)C(=O)Nc1ccccc1C (centres undefined) [Prilocaine] | 77.2 ± 50 | 145 | 102 ± 1.6 | 92 | 119.7 ± 0.81 | 108 | 79.7 ± 1.1 | – | – | – | – | 98.7 ± 19 | –
15 | COc1ccc2cc(CCC(C)=O)ccc2c1 [Nabumetone] | 170 ± 32 | 172 | 200 ± 62 | 141 | 199 ± 10 | 136 | 151 ± 25 | – | – | – | – | 117 ± 11 | –
16 | CCC1(c2ccccc2)C(=O)NCNC1=O [Primidone] | 78.1 ± 54 | 162 | 105 ± 2.9 | 90.6 | 134.7 ± 0.7 | 121 | 85.1 ± 8.9 | – | – | – | – | 100 ± 33 | –
17 | O=C(Nc1ccccc1)c1ccccc1O [Salicylanilide] | 165 ± 40 | 133 | 143 ± 34 | 111 | 98.3 ± 6.3 | 153 | 123 ± 4.3 | – | – | – | – | 160 ± 20 | –
18 | CNC(=O)C(Cc1c[nH]c2ccccc12)NC(=O)C(CC(=O)NO)CC(C)C (centres undefined) | 141 ± 3.8 | 116 | 88.9 ± 9.2 | 129 | 92.5 ± 5.4 | 140 | 126 ± 16 | – | – | – | – | 105 ± 14 | –

Row | Compound | cell viability (HCI01 [1]) | cell viability (HCI03) | cell viability (HCI09) | cell viability (HCI11) | cell viability (HCI13) | cell viability (HCI16) | cell viability (UCD52 [2]) | cell viability (HCI01 [3]) | cell viability (UCD52 [4]) | cell viability (WHIM2 [5]) | cell viability (WHIM30 [6]) | cell viability (WHIM2 [7]) | cell viability (WHIM30 [8])
19 | NC(=O)c1ncn(C2OC(CO)C(O)C2O)n1 (centres undefined) [Ribavirin] | 72.7 ± 49 | 148 | 92.7 ± 2.2 | 93.7 | 118 ± 9.9 | 110 | 96.4 ± 6.9 | – | – | – | – | 99.1 ± 46 | –
20 | Cc1nc(=O)c2cc(CN(C)c3ccc(C(=O)NC(CCC(=O)O)C(=O)O)s3)ccc2[nH]1 (centres undefined) [Raltitrexed] | 93.9 ± 5.5 | 122 | 104 ± 27 | 86.9 | 95.59 ± 0.3 | 99 | 106 ± 4 | – | – | – | – | 116 ± 2 | –
21 | CC1(COc2ccc3c(c2)ncn3-c2ccc3cccc(N4CCC(N)CC4)c3n2)COC1 | 41.1 ± 22 | – | 12.7 ± 2.4 | – | 26.6 ± 24 | – | 34 ± 9.8 | 97.6 | 138 | – | 71.3 | 35 ± 13 | 60.3 ± 3.4
22 | CC(O)C(=O)O.CC(O)C(=O)O.CN1CCN(c2ccc3c(c2)NC(=C2C(=O)N=c4cccc(F)c4=C2N)N3)CC1 [Dovitinib Dilactic acid] | 43.1 ± 5.7 | – | 19.9 ± 0.23 | 66 | 79 ± 2.3 | 44.4 | 21.9 ± 2.9 | 103 | 89.6 | 96.9 | 77.8 | 52.2 ± 12 | –
23 | OCCN1CC(O)C(O)C(O)C1CO (centres undefined) [Miglitol] | 68.9 ± 43 | 136 | 99.2 ± 8.7 | 92.4 | 113 ± 0.17 | 116 | 86.2 ± 7.9 | – | – | – | – | 95.7 ± 50 | –
24 | CN1CCN(CCCN2c3ccccc3Sc3ccc(Cl)cc32)CC1 [Prochlorperazine] | 113 ± 3 | 118 | 98.8 ± 8.7 | 91.1 | 128 ± 17 | 92.1 | 63.7 ± 7.7 | – | – | – | – | 74.7 ± 5 | –
25 | NC(=O)OCC(COC(N)=O)c1ccccc1 [Felbamate] | 71.2 ± 42 | 137 | 90.7 ± 10 | 95.3 | 103 ± 8.3 | 101 | 81.2 ± 7.7 | – | – | – | – | 99.5 ± 11 | –
26 | CC(=O)C1(O)Cc2c(O)c3c(c(O)c2C(OC2CC(N)C(O)C(C)O2)C1)C(=O)c1ccccc1C3=O.Cl (centres undefined) [Idarubicin HCl] | 37.5 ± 5.3 | 67.6 | 28.4 ± 1.2 | 27.8 | 47.1 ± 3.2 | 32.1 | 31.4 ± 6.4 | – | 32.5 | 28.8 | 41.2 | 29.3 ± 9.9 | 44.7 ± 14
27 | NS(=O)(=O)c1cc2c(cc1Cl)NC(C(Cl)Cl)NS2(=O)=O (centres undefined) [Trichlormethiazide] | 104 ± 57 | 164 | 98.053 ± 0.0031 | 89.9 | 129.2 ± 0.42 | 186 | 142 ± 9.3 | – | – | – | – | 141 ± 8.7 | –
28 | O=C(c1cc(Cc2n[nH]c(=O)c3ccccc23)ccc1F)N1CCN(C(=O)C2CC2)CC1 | 166 ± 50 | 112 | 72.2 ± 9.9 | 129 | 103 ± 5.2 | 166 | 117 ± 16 | – | – | – | – | 105 ± 6.3 | –
29 | CCOC(=O)c1c(C)n(C)c2ccc(O)cc12 [Mecarbinate] | 72.1 ± 43 | 152 | 111 ± 4.2 | 90.9 | 135 ± 14 | 115 | 87.3 ± 3.8 | – | – | – | – | 99.6 ± 22 | –
30 | CC(C)(C)C(=O)OCOP(=O)(COCCn1cnc2c(N)ncnc21)OCOC(=O)C(C)(C)C [Adefovir Dipivoxil] | 109 ± 43 | 148 | 62.7 ± 38 | 105 | 43.6 ± 9.2 | 129 | 101 ± 9.6 | – | – | – | – | 50.6 ± 3.7 | –
31 | CCc1cnn2c(NCc3ccc[n+]([O-])c3)cc(N3CCCCC3CCO)nc12 (centres undefined) | 38.1 ± 3.4 | – | 62.5 ± 35 | 72.6 | – | 92.9 | 42.1 ± 6.4 | 46.8 | 29.2 | 38.1 | 34.9 | 48.7 ± 12 | 66.2 ± 6.1
32 | CC(=O)Nc1ccccc1 [Acetanilide] | 76.6 ± 44 | 163 | 99.2 ± 7.3 | 81.8 | 110 ± 8.1 | 138 | 75.2 ± 13 | – | – | – | – | 126 ± 14 | –
33 | COC(c1ccccc1)(c1ccccc1)C(Oc1nc(C)cc(C)n1)C(=O)O (centres undefined) [Ambrisentan] | 79.8 ± 52 | 128 | 92.8 ± 15 | 84 | 94.1 ± 1.8 | 106 | 74.7 ± 11 | – | – | – | – | 107 ± 16 | –
34 | CCCc1cc(=O)[nH]c(=S)[nH]1 [Propylthiouracil] | 70.4 ± 44 | 153 | 100 ± 12 | 97.8 | 143 ± 30 | 120 | 91.2 ± 3.8 | – | – | – | – | 100 ± 38 | –
35 | CC(C)c1nc(N(C)S(C)(=O)=O)nc(-c2ccc(F)cc2)c1C=CC(O)CC(O)CC(=O)[O-].CC(C)c1nc(N(C)S(C)(=O)=O)nc(-c2ccc(F)cc2)c1C=CC(O)CC(O)CC(=O)[O-].[Ca+2] (centres undefined) [Rosuvastatin Calcium] | 109 ± 2.8 | 115 | 112 ± 44 | – | 126 ± 30 | 117 | 50.8 ± 4.2 | 96.2 | 83.1 | 83.4 | 84.8 | 44.1 ± 6.8 | 88.4 ± 11
